How the values were obtained:
Assay in all cases: log2 ratio of Biotin-Ahx-Ub-VS probe labelling (fragment/DMSO); higher = less target engagement (more negative = stronger competition), active = hit call of the paper (q ≤ 0.05, log2 ratio ≤ -1)
Details in all cases: compound concentration: 200 uM; treatment time: 3 h
[1] = target: T1, USP19 (UniProt O94966)
T1 sequence (whole entry): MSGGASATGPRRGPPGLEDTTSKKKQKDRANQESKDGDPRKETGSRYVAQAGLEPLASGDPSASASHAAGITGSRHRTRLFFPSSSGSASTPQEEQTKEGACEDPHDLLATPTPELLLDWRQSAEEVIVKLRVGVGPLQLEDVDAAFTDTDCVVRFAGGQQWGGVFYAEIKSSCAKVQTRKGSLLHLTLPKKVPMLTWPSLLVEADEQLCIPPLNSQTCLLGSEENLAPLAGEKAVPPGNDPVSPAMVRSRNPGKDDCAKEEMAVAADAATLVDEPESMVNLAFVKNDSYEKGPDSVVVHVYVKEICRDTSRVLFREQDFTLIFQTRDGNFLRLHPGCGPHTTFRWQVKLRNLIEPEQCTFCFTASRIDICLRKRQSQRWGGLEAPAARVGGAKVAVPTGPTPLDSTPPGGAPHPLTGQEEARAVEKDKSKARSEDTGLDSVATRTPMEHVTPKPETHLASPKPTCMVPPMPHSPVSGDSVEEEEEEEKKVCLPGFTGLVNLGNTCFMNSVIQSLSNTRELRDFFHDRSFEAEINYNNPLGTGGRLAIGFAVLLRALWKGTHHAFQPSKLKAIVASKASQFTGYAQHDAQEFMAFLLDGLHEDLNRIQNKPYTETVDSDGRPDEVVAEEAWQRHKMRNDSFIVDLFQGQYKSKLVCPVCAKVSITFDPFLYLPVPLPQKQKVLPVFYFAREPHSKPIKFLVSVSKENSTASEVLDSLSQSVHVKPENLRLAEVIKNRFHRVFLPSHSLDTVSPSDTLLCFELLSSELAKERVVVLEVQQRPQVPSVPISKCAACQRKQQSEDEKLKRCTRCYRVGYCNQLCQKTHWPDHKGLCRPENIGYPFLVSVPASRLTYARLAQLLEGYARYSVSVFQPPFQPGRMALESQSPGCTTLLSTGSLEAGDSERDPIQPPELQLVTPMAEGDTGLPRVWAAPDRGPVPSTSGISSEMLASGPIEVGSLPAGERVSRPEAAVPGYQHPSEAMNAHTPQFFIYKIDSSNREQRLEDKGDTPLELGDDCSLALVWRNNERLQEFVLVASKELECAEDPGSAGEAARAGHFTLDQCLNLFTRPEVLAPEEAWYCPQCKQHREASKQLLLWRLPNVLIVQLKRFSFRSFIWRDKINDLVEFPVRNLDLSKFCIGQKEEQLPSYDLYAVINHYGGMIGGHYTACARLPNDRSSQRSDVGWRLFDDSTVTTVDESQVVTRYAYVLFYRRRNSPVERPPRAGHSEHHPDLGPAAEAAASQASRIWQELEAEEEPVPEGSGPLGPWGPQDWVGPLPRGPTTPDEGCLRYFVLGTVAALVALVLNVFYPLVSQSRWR
How it was run: (§1)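 Fragment (200 µM) or vehicle was incubated for 3 h with triplicate HEK293T lysate samples of 495 µg, which were then treated with Biotin-Ahx-Ub-VS at 0.5 µM final for 1 h. Labelled DUBs were enriched on NeutrAvidin, digested with LysC and trypsin, and analysed by diaPASEF LC-MS/MS. Values are average log2 fragment/vehicle ratios from an unpaired t-test on global-median-normalised Spectronaut label-free quantities, using proteins with ≥2 unique peptides.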

[2] = target: T2, USP22 (UniProt Q9UPT9)
T2 sequence (whole entry): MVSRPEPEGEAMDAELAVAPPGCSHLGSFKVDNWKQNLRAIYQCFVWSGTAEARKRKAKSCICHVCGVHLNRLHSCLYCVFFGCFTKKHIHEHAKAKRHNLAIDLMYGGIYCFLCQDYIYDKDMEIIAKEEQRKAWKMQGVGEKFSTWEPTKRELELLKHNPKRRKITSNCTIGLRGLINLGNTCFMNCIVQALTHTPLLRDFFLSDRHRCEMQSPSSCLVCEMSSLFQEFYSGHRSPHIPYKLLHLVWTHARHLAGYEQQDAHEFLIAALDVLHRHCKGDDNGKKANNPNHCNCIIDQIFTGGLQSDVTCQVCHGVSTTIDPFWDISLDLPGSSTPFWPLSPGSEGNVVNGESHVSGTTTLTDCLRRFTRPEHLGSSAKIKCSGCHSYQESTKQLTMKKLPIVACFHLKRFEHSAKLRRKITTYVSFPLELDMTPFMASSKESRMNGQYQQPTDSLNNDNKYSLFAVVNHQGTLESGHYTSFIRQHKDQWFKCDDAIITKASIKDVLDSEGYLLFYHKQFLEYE
How it was run: as §1

[3] = target: USP24 (UniProt Q9UPU5)
How it was run: as §1

[4] = target: T3, USP25 (UniProt Q9UHP3)
T3 sequence (whole entry): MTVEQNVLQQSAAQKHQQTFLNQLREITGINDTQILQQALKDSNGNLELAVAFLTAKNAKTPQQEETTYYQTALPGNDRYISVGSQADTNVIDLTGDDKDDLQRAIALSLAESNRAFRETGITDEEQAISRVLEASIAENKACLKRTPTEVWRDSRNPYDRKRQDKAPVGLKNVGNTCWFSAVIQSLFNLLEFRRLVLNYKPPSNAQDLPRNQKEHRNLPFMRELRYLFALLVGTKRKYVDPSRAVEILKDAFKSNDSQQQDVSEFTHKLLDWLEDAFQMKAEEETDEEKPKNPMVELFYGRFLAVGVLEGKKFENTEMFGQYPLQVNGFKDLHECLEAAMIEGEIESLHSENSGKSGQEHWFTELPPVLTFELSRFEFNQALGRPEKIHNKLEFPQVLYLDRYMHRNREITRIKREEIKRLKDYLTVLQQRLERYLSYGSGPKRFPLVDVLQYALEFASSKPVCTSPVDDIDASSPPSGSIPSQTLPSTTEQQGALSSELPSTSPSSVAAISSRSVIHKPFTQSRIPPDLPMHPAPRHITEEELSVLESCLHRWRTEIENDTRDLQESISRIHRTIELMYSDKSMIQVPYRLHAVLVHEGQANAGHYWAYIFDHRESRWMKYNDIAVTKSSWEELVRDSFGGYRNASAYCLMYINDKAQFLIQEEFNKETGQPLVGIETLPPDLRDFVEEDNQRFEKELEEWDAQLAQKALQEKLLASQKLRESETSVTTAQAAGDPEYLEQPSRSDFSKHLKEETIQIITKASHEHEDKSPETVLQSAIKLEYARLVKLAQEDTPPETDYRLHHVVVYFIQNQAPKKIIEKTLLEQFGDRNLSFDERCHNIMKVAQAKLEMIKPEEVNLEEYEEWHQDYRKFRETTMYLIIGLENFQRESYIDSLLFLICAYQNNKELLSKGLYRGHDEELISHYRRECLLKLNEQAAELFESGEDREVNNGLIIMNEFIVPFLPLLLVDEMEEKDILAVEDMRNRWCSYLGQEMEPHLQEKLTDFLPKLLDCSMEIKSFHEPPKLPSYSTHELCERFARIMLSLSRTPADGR
How it was run: as §1

[5] = target: T4, USP28 (UniProt Q96RU2)
T4 sequence (whole entry): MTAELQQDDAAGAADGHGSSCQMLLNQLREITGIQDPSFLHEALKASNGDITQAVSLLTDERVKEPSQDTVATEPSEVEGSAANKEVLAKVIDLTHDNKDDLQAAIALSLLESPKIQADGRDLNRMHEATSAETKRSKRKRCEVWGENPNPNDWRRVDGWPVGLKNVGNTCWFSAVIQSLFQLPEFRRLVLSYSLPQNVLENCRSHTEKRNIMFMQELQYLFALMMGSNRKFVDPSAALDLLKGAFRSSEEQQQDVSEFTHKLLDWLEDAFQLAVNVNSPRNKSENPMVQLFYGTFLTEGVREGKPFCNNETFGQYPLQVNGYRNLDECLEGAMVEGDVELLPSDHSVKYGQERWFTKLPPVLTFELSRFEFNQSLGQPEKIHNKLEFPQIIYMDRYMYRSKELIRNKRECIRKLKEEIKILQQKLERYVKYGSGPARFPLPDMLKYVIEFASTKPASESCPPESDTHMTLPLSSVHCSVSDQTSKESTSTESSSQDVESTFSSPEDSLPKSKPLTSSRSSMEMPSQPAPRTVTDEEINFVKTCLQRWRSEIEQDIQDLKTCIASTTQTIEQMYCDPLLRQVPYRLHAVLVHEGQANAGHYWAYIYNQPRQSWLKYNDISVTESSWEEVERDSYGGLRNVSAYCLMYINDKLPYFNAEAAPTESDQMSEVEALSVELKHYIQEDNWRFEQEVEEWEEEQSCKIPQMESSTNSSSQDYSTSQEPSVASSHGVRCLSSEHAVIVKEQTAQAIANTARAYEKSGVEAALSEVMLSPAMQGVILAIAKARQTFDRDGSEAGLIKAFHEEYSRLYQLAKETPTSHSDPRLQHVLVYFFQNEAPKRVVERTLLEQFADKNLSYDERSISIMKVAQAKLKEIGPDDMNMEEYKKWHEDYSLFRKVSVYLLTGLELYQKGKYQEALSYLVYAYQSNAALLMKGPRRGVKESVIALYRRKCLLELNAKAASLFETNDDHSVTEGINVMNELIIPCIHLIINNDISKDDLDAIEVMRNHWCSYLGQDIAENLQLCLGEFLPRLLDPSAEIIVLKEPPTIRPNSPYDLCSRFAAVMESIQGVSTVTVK
How it was run: as §1

Measured: log2 ratio of Biotin-Ahx-Ub-VS probe labelling

Sequence of USP24 (Q9UPU5 whole entry): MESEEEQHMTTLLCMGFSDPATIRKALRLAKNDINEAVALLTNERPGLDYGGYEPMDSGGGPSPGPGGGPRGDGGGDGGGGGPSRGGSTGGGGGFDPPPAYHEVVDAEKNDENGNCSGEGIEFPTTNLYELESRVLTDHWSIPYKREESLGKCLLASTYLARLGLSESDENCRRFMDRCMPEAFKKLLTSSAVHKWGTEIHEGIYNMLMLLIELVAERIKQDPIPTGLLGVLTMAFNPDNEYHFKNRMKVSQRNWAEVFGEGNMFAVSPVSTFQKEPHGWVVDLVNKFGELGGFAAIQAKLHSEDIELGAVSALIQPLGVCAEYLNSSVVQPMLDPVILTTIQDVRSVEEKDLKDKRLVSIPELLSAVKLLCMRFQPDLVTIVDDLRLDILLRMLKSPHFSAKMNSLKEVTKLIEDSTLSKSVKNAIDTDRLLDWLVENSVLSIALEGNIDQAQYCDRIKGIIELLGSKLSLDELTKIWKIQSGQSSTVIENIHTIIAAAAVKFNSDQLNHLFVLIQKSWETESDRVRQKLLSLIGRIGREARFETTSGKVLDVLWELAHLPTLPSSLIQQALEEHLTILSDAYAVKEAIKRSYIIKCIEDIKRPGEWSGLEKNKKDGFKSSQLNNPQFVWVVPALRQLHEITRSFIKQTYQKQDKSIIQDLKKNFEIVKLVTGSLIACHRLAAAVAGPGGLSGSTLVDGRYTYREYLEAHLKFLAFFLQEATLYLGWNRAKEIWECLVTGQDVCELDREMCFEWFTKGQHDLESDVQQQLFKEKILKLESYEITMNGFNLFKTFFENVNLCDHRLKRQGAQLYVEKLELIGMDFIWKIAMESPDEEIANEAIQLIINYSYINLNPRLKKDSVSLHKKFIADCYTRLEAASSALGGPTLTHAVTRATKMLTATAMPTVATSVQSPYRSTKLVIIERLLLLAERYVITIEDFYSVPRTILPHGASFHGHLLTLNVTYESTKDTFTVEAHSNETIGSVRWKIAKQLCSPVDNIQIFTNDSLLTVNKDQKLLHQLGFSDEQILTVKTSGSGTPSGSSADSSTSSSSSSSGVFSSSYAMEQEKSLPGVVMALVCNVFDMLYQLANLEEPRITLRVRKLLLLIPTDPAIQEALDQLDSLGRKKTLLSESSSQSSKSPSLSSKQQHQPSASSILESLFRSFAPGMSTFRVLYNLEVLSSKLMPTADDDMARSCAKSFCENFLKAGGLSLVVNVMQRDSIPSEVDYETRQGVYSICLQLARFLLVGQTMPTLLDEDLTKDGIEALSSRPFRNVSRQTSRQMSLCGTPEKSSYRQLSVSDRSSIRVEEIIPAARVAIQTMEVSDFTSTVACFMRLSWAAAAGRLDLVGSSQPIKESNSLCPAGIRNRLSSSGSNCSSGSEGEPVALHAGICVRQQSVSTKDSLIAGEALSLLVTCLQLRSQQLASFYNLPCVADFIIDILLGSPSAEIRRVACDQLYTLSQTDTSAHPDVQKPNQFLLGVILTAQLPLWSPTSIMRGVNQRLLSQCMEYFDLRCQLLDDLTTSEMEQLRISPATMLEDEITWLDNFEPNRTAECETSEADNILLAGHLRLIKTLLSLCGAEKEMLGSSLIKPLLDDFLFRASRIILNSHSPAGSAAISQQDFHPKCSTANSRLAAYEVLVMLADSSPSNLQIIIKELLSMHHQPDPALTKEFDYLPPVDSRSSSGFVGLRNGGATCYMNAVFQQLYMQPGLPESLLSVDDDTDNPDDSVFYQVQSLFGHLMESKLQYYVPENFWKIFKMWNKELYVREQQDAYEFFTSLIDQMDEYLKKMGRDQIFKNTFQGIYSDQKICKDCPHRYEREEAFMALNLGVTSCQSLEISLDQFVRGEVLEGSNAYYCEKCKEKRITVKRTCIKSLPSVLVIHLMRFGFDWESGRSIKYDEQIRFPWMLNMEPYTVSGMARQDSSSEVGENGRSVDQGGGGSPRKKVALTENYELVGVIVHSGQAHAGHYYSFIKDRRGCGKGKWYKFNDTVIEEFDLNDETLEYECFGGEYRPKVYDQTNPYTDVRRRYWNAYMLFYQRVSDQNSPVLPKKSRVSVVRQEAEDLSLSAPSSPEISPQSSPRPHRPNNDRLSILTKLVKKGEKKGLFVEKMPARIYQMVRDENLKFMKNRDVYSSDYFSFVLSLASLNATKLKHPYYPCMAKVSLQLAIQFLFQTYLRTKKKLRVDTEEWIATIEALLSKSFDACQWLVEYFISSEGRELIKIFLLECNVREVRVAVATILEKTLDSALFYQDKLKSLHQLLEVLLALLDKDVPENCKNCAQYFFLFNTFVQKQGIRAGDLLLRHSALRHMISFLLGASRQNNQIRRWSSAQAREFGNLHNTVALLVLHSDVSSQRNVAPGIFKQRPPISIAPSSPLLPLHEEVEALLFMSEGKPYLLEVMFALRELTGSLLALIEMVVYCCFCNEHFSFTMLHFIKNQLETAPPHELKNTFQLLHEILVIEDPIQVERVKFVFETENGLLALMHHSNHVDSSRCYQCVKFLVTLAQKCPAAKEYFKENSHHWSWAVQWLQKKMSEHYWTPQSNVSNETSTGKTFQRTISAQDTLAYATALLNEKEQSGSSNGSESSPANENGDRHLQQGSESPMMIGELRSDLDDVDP

O=C(CCl)N1CCC(=C(F)CO)C1
inactive: [1] -0.052 | [2] 0.192 | [3] 0.183 | [4] 0.0707 | [5] -0.149
